Compound activity: PubChem, National Center for Advancing Translational Sciences (NCATS)
Only some compounds are listed: those with a hit (about 17% of all), similar ones and a draw of the others.
HT1080NT lethal – kills 2HG-producing HT-1080-NT fibrosarcoma cells | 360,000 tested, 1.6% active | AID 686970 | HT-1080-NT fibrosarcoma viability, CellTiter-Glo ATP luminescence, 48 h | Potency, µM (doses to about 46.1 µM), actives largely listed as cytotoxic;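 also: NT is the 2HG producing partner of a matched IDH1 knockdown line; nearly all actives have a fitted effect of over 55% in size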
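Viability by CellTiter-Glo luminescence after 48 h compound exposure at 37C of HT-1080-NT cells (750/well, RPMI, 5% FBS). % activity scaled between DMSO wells and medium-only wells, then curve-fitted and categorized by curve class.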
HepG2 viability – kills HepG2 cells in TGF-b inhibitor counter-screen. HepG2 CAGA-GFP viability, ATP luminescence, 18 h. Potency, µM (top dose mostly 46.1 µM), usual class: cytotoxic. 410,000 tested, 0.76% active. AID 588856
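CellTiter-Glo luminescence gave cytotoxicity after 18 hours at 37 degrees C. The cells were HepG2 CAGA-GFP in 1% FBS DMEM, stimulated with 500 pg/mL TGF-beta after compound addition. %Activity was normalised to no-cell wells (complete cell-killing) and DMSO (no toxicity), and curves were fitted and classified.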
DT40 TDP1 CPT – growth inhibition of DT40 Tdp1-/-;hTDP1 cells with camptothecin (screen for TDP1 inhibitors). Potency, µM (doses to about 46.2 µM), hits mostly inhibitors. 420,000 tested, 12% active. chicken DT40 Tdp1-/-;hTDP1 cells + 20 nM CPT, ATP luminescence, 48 h; also: nearly all actives have a fitted effect of over 55% in size
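Chicken DT40 Tdp1-/- cells complemented with human TDP1, 400 cells/well, exposed to compounds plus 20 nM camptothecin for at least 48 h at 37 C; viability read as ATP content by CellTiter-Glo luminescence.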
HT1080 IDH1KD tx – kills HT-1080 cells with IDH1 knockdown | HT-1080 IDH1 knockdown viability, ATP luminescence, 48 h | Potency, µM (top dose mostly 46.1 µM), hits mostly cytotoxic | 360,000 tested, 2% active | AID 686971
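After a 2 h attachment period, IDH1KD HT-1080 cells took pin-transferred compound for 48 h at 37 °C; ATP-based luminescence after 10 min room-temperature reagent incubation reported viability.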
TGFb SMAD3 inh – inhibitors of TGF-b signaling | Potency, µM (titrated, usually from 46.1 µM), actives largely listed as inhibitors | 410,000 tested, 1.2% active | AID 588855 | HepG2 CAGA-GFP TGF-b/SMAD3 reporter, GFP fluorescence, 18 h; TGF-beta stimulated, 500 pg/mL final; also: nearly all actives have a fitted effect of over 65% in size
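Inhibition was scored as loss of TGF-beta-induced (500 pg/mL final, 18 hours, 37 degrees C) GFP in HEPG2 cells carrying a CAGA-GFP reporter, in DMEM with 1% FBS. Well GFP was summed per cell; Activity was normalised to unstimulated and stimulated DMSO wells, then concentration-response fitting.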
DT40 TDP1 no CPT – qHTS for Inhibitors of human tyrosyl-DNA phosphodiesterase 1 (TDP1): qHTS in cells in absence of CPT; DT40 Tdp1-/- hTDP1 cells, no CPT, ATP luminescence, 48 h; Potency, µM (series often up to 46.2 µM), usual class: inhibitors; 420,000 tested, 15% active; AID 686978, 2013; also: nearly all actives have a fitted effect of over 55% in size
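Chicken DT40 Tdp1-/- cells stably complemented with human TDP1 were seeded at 400 cells/well with DMSO in place of 20 nM camptothecin. After compound pinning, cells grew at least 48 hr at 37 °C; viability read by CellTiter-Glo luminescence.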
Hits are given with their value; . = inactive; ? = inconclusive; / = no result given; ! = repeats disagree; [ ] = dose if it differs, or a comment. Calls follow the shape of the dose curve; as a rule, active = well fitted curve in the direction sought with a large enough effect; inconclusive = small, poorly fitted or top-dose-only effect, or another doubt; inactive = no such curve, though single readings can be large; an effect the other way counts as inactive or inconclusive.

SMILES	HT1080NT lethal	HepG2 viability	DT40 TDP1 CPT	HT1080 IDH1KD tx	TGFb SMAD3 inh	DT40 TDP1 no CPT
O=C(NNC(=O)c1ccccc1OCc1ccccc1)c1ccccc1O	.	.	5.8µM	?	.	3.66µM
CCN(CC)c1ccc(/C=N/NC(=O)CNC(=O)C2COc3ccccc3O2)c(O)c1 (centres undefined)	?	.	5.8µM	?	?	3.26µM
CCc1cccc(NC(=O)CN2C(=O)COc3ccc(S(=O)(=O)Nc4ccccc4)cc32)c1	/	.	?	/	?	23µM
COc1ccc(N(Cc2cc3cccc(C)c3[nH]c2=O)C(=O)c2cccc(Cl)c2)cc1	/	.	10µM	/	.	8.2µM
O=C(NCCNC(=O)c1ccc([N+](=O)[O-])cc1)c1ccncc1	.	.	.	.	.	.
COc1ccc(OC)c(NC(=O)C(C)n2c(=O)c(-c3ccccc3NC(C)=O)nc3ccccc32)c1 (centres undefined)	/	.	23.1µM	/	.	?
Cc1noc(C)c1C(=O)NC1=NCCS1	.	.	.	.	.	.
CCCCNC(=O)C1(C)CCCCN1C(=O)c1c(Cl)cccc1Cl (centres undefined)	?	.	?	.	.	13µM
CCOc1cc(S(=O)(=O)NCCc2cccc(C)c2)c(OCC)cc1-n1cnnn1	.	.	?	.[9.24 µM]	.	.
COc1ccccc1/C=C\C=N\n1c(-c2ccc(Cl)cc2Cl)n[nH]c1=S	.	.	.	.	.	.
COc1ccc(Cn2c(O)c(C=Nc3ccc(OC)cc3)c3ccccc3c2=O)cc1	?	.	.	.	.	.
S=C(c1ccc2c(c1)OCO2)N1CCN(c2cccc(Cl)c2)CC1	?	.	3.7µM	3.3µM	.	4.1µM
COc1ccc(C2C(C(N)=O)=C(C)Nc3nc(CCCO)nn32)cc1OC (centres undefined)	.	.	?	.	.	.
COc1cc2ccc(=O)oc2c(CC=C(C)C)c1OC	.	.	.	.	.	.
CC1=NN(C(=O)c2ccc(Cn3cc([N+](=O)[O-])cn3)cc2)C(O)(C(F)(F)F)C1 (centres undefined)	.	.	1.8µM	.	?	3.7µM
Cc1cc(-c2n[nH]c(=S)n2/N=C/C(Cl)=C/c2ccccc2)n[nH]1	?	.	14.6µM	?	?	13µM
CCC(Cc1ccccc1)NC(=O)Cn1ncc2c3ccccc3n(Cc3ccc(F)cc3)c2c1=O (centres undefined)	/	.	8.2µM	/	?	8.2µM
C[C@@H](CN1C2=NC[C@H](Cc3ccccc3)N2C[C@H]1Cc1ccc(O)cc1)NC(=O)CCC1CCCCC1	?	.	7.3µM	?	?	12µM
CC(=O)c1c(N)c(C#N)c(C)n1-c1ccc(Br)cc1	.	.	.	.	.	?
C[C@@H]1CCCCO[C@H](CN(C)C(=O)Nc2ccc(F)cc2)[C@@H](C)CN([C@H](C)CO)C(=O)c2cc(N(C)C)ccc2O1	.	.	?	.	.	?
CC1=NN(S(=O)(=O)c2ccc(C)cc2)C(=O)c2ccccc2O1	.	.	?	.	.	?
COc1ccc(/C=N\NS(=O)(=O)c2ccc(Cl)cc2)cc1COc1ccccc1[N+](=O)[O-]	.	.	.	.	.	.
Cn1cc(C(=O)C(=O)N2CCc3ccccc32)c2ccccc21	.	.	.	.	.	.
Cc1ccc(C2=Nc3ccccc3N(CC(=O)NCc3ccc(Cl)cc3)C(=O)C2)cc1C	/	.	?	/	.	15µM
O=C(Nc1cc(-c2nc3ncccc3o2)ccc1Cl)c1cccs1	.	.	?	.	.	21µM
Cc1ccn2c(Nc3ccc(C(C)C)cc3)c(-c3cccnc3)nc2c1	/	.	?	/	?	?
